Assay outcomes from PubChem.
HCV inh: inhibitors of hepatitis C virus infection. actives 3.4% (n = 340,000). Huh7.5.1 HCVcc-Cre infection, luciferase reporter, 44 h. Potency, µM (titrated, usually from 41.8 µM), without a hit: top-dose activity change, negative = inhibition, actives largely listed as inhibitors. AID 651820; further: potency means the concentration at half of the fitted maximal effect
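Antiviral activity was scored by luciferase reporter output from cells infected with HCVcc-Cre (~0.5 moi) in presence of compound, 44 h infection period, cells seeded 1,000/well 4 h prior.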
FBPA Giardia inh: inhibitors of Giardia lamblia fructose-1,6-bisphosphate aldolase; purified Giardia FBPA; AID 2451; actives 0.71% (n = 290,000); Potency, µM (doses to about 59.6 µM), for inactives: top-dose activity, negative = inhibition, actives largely listed as inhibitors; further: potency means the concentration at half of the fitted maximal effect; nearly all actives have a fitted effect of over 55% in size
Target sequence (A8B2U2 whole entry, looked up): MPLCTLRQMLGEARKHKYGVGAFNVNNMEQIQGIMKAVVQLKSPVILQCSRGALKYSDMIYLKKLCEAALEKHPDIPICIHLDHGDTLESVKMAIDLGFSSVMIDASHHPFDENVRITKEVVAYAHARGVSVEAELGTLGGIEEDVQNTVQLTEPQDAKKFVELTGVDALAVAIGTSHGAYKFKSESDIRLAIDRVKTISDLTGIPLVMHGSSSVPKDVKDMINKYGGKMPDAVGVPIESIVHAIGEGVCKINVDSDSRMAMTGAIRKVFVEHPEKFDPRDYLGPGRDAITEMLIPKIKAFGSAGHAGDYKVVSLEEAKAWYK
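Giardia FBPA (40 nM reagent) was preincubated 10 min at RT with compound (up to 57.5 uM final), then substrate plus GAPDH/TPI/NAD/arsenate coupling system with diaphorase/resazurin was added; resorufin fluorescence (525/598 nm) was read after 20 min.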
FMDV inh: antivirals against foot and mouth disease virus; FMDV antiviral cell-based qHTS; Potency, µM (highest dose often 57.9 µM), without a hit: at the highest dose activity change, negative = inhibition, actives largely listed as inhibitors; actives 1.2% (n = 410,000); AID 1159524; calls by dose curve; tested in HEK293T cells; further: read-out not given here; potency means the concentration at half of the fitted maximal effect; nearly all actives have a fitted effect of over 45% in size
HCMV antiviral: human cytomegalovirus inhibition; HFF cells, HCMV-luciferase reporter, 72 h; hits give low values; activity change, negative = inhibition, % at 57.5 µM; actives 4.5% (n = 410,000); AID 1259415; in the data active means activity change below about -60%; inconclusive means no clear call, values can overlap the other calls; inactive means above about -39%
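HFF cells seeded 16 h at 37C, treated with compounds, infected with luciferase-reporter HCMV at MOI 1 PFU/cell; luciferase read at 72 h post infection, normalized to buffer-only and Salinomycin controls.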
LASV entry inh: inhibitors of Lassa virus binding or cell entry; Lassa virus pseudotype entry inhibition, cell reporter; actives 1.2% (n = 300,000); Potency, µM (doses to about 37.9 µM), without a hit: top-dose activity change, negative = inhibition, hits mostly inhibitors; calls by dose curve; tested in HEK293 cells; further: potency means the concentration at half of the fitted maximal effect; nearly all actives have a fitted effect of over 50% in size
MARV entry inh: inhibitors of Marburg virus binding or cell entry; Potency, µM (top dose mostly 37.8 µM), without a hit: at the top dose activity change, negative = inhibition, most hits filed as inhibitors; Marburg virus pseudotyped entry inhibition, cell reporter; actives 1.8% (n = 300,000); calls by dose curve; tested in HEK293 cells; further: potency means the concentration at half of the fitted maximal effect
* = called active by the depositor; ? = inconclusive; · = no result shown; [ ] = remark or other dose. Sampled rows, rich in hits. Any-hit rate of the full collection: about 8.3%. Unless noted, the call rests on the fitted dose curve; in most records, active means well fitted curve in the direction sought with a large enough effect; inconclusive means small, poorly fitted or top-dose-only effect, or another doubt; inactive means no such curve, though single readings can be large; an effect the other way counts as inactive or inconclusive. On the % scale 0 is the no-effect control and ±100 the full control effect.

SMILES	HCV inh	FBPA Giardia inh	FMDV inh	HCMV antiviral	LASV entry inh	MARV entry inh
O=C(/C=C/Nc1ccc(F)cc1)c1cccs1	4%	·	13µM*	17	?	11µM*
O=C1NC(=O)N(c2ccccc2F)C(=O)/C1=C/c1cn(CC(=O)N2CCOCC2)c2ccccc12	-6%	15%	22µM*	2	?	-1%[46.1 µM]
COc1ccc(Nc2nccc3[nH]c(-c4cccc(F)c4)cc23)cc1OC	·	·	·	-36	·	·
CCCCN(Cc1ccccc1)S(=O)(=O)c1cc(Br)cc2c1N(C(C)=O)C(C)C2 (centres undefined)	5µM*	2%	-22%	-65*	?	?
Cc1ccccc1-c1ccc(CN2CCc3nnc(CNC(=O)c4ccccn4)n3CC2)cc1	·	·	-18%	·	·	·
COc1ccc(NC(=O)c2oc3ccccc3c2NC(=O)COc2ccc(C(C)C)cc2)c(OC)c1	·	·	8%	29	3%[46.1 µM]	9%[46.1 µM]
CCOc1ccc2nc(N3CCCC(C(=O)Nc4ccc(Br)c(C)c4)C3)sc2c1 (centres undefined)	·	·	4%	24	·	-2%[46.1 µM]
COc1ccc(N2CCN(S(=O)(=O)c3ccc4c(c3)CCCC4)CC2)c([N+](=O)[O-])c1	5µM*	-2%	·	-86*	?	?
CN1CN(c2ccccc2)C2(CCN(CCCSc3ccccc3NC(=O)/C=C/c3ccccc3)CC2)C1=O	35µM*	·	0%	-66*	?	?
COc1ccc(NC(=O)CSc2nc3ccccc3n2-c2ccccc2)c([N+](=O)[O-])c1	?	-3%	-26%	-3	?	12µM*
CC[C@H](C)[C@H](NC(=O)[C@H](CCC(=O)O)NC(=O)[C@H](CC(N)=O)NC(=O)[C@@H](N)[C@@H](C)O)C(=O)N[C@H](C(=O)N[C@@H](CCC(=O)O)C(=O)N[C@@H](CCC(=O)O)C(=O)N[C@@H](CCC(N)=O)C(=O)N[C@@H](Cc1ccc(O)cc1)C(=O)N[C@H](C(=O)N1CCC[C@H]1C(=O)N[C@@H](CCC(N)=O)C(=O)N[C@@H](CO)C(=O)N[C@@H](CC(C)C)C(=O)N[C@@H](C)C(=O)N[C@H](C(=O)N[C@@H](CC(C)C)C(=O)N[C@@H](CCC(=O)O)C(=O)N[C@@H](CO)C(=O)N[C@H](C(=O)N[C@@H](Cc1ccccc1)C(=O)N[C@@H](CCC(N)=O)C(=O)N[C@@H](CCC(=O)O)C(=O)N[C@@H](CC(C)C)C(=O)NCC(=O)N[C@@H](CCCCN)C(=O)N[C@@H](CC(C)C)C(=O)N[C@H](C(=O)NCC(=O)N1CCC[C@H]1C(=O)N[C@@H](CC(N)=O)C(=O)N[C@@H](CO)C(=O)N[C@@H](CCC(N)=O)C(=O)O)[C@@H](C)O)C(C)C)[C@@H](C)O)[C@@H](C)O)C(C)C	·	0%	·	·	·	·
CC(Oc1ccc(Cl)cc1Cl)C(=O)Nc1ccc(N2CCN(C)CC2)cc1 (centres undefined)	?	6%	-14%	15	?	12µM*
CC(C)C(=O)N1CCN(c2ccccc2NC(=O)COc2ccc(C3CCCCC3)cc2)CC1	?	·	?	·	-12%	7.9µM*
CNC(=O)C1(C(F)(F)F)C/C(=C\Cc2ccccc2)CCCO1 (centres undefined)	·	5%	·	·	·	·
Cc1cccc(/C=C/C(=O)c2ccc(NC3=NCCCS3)cc2)c1	11µM*	-4%	?	-98*	2%	?
COc1ccc(C=CC(=O)c2ccc(OCc3ccccc3)c(OC)c2)cc1OC	·	·	?	-87*	·	·
CCCCN(C(=O)CCC(=O)O)[C@H]1CC(=O)N(c2ccc(OCCC)cc2)C1=O	·	·	·	·	·	4%
CC1Sc2ccc(S(=O)(=O)N3CCC(C(=O)Nc4ccc(Cl)cc4)CC3)cc2NC1=O (centres undefined)	?	·	14µM*	-71*	·	·
Cc1cc(NC(=S)N(Cc2ccc(Cl)cc2)Cc2ccc(C(=O)O)cc2)ccc1Cl	0%	-19%	-17%	-62*	·	·
Cc1ccc(NC(=O)Cn2c(=O)n(Cc3ccco3)c(=O)c3sc4ccccc4c32)cc1C	·	·	0%	-3	4%[46.1 µM]	5%[46.1 µM]
CC(C)(C)C(=O)Nc1nc(-c2ccccc2)ns1	?	-20%	-37%	-21	?	?
CC(=O)NC(CCS(C)(=O)=O)C(=O)Nc1cc(Cl)ccc1Cl (centres undefined)	10%	-5%	-7%	159	1%	3%
Cc1ccc(NC(=O)C2CCCN(S(=O)(=O)c3ccc4c(c3)CCCC(=O)N4)C2)cc1Cl (centres undefined)	·	·	?	-35	?	·
O=S(=O)(c1ccccc1)N1N=C(c2ccc(Cl)cc2)CC1c1ccco1 (centres undefined)	?	·	0%	-33	?	10µM*
CCOC(=O)c1sc(NC(=O)Nc2cccc(Cl)c2)cc1C	?	0%	-22%	-95*	?	?
SMILES	HCV inh	FBPA Giardia inh	FMDV inh	HCMV antiviral	LASV entry inh	MARV entry inh
O=C(NC1CCCCC1)c1cc(-c2ccc(F)cc2)on1	-1%	7%	60%	54	·	12%[46.1 µM]
CCCCCCn1c(SCC(=O)OC)nc2c1c(=O)[nH]c(=O)n2C	5µM*	-9%	0%	16	·	·
COC[C@H]1OC(=O)c2coc3c2[C@@]1(C)C1=C(C3=O)[C@H]2CCC(=O)[C@@]2(C)C[C@H]1OC(C)=O	·	-19%	·	·	·	0.045µM*
O=c1c2ccc(Cl)cc2nc(-c2ccc([N+](=O)[O-])cc2)n1O	-23%	-19%	-17%	-98*	?	?
Cc1cc(NC(C)c2ccccc2)n2ncc(-c3ccccc3)c2n1 (centres undefined)	?	1%	15%	85	·	·
c1ccc2sc(N3CCN(Cc4nnnn4CC4CCCO4)CC3)nc2c1 (centres undefined)	-15%	-2%	?	-24	?	-17%
CCc1ccc(OCC(=O)N(Cc2ccc(C(C)C)cc2)C2CCS(=O)(=O)C2)cc1 (centres undefined)	·	·	-21%	13	-26%[46.1 µM]	?
COc1ccccc1-c1c(C)nn2c(-c3ccccc3)cc(C)nc12	5µM*	0%	?	-68*	?	?
COC(=O)c1ccccc1NC(=S)NC(NC(=O)COc1ccccc1)C(Cl)(Cl)Cl (centres undefined)	0%	0%	7%	-102*	-6%	?
COc1cc2c(cc1OC)C(C)N(C(=O)c1cc(C)on1)CC2 (centres undefined)	2%	·	-20%	-66*	?	-25%
Cc1cc2c(cc1C)C(c1ccccc1OC(C)C)CC(=O)N2 (centres undefined)	8.9µM*	0%	-13%	18	?	1µM*
CCCS(=O)(=O)c1nc(S(=O)(=O)c2ccc(C)cc2)c(N(CC)CC)s1	·	·	3%	?	2%[46.1 µM]	-20%[46.1 µM]
CCc1ccc(NC(=O)Cn2cnc3sc(C)c(S(=O)(=O)N4CCN(c5ccccc5OC)CC4)c3c2=O)cc1	·	·	?	15	14%[46.1 µM]	?
CCCn1c(=NC(=O)c2cc3ccccc3o2)c(C(=O)OCC)cc2c(=O)n3ccccc3nc21	·	·	-8%	9	8%[46.1 µM]	-24%[46.1 µM]
